# PMC7826789 (International Journal of Molecular Sciences, 2021)
# Legend:
# Settings in all cases: Compound Concentration (nM):1000
# [1] = test system: CSF1R
# [2] = test system: CSK
# [3] = test system: CSNK1A1L
# [4] = test system: CSNK1A1
# [5] = test system: CSNK1D
# [6] = test system: CSNK1E
# [7] = test system: CSNK1G1
# [8] = test system: CSNK1G2
# [9] = test system: CSNK1G3
# [10] = test system: CSNK2A1
# [11] = test system: CSNK2A2
# [12] = test system: T1, CTK
# T1 construct: gene MATK
# [13] = test system: DAPK1
# [14] = test system: DAPK2
# [15] = test system: DAPK3
# [16] = test system: T2, DCAMKL1
# T2 construct: gene DCLK1
# [17] = test system: T3, DCAMKL2
# T3 construct: gene DCLK2
# [18] = test system: T4, DCAMKL3
# T4 construct: gene DCLK3
# [19] = test system: DDR1
# [20] = test system: DDR2
# 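Further: KINOMEscan scanMAX binding as percent activity remaining versus control; lower means stronger binding.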
smiles,measurement,setting,value
COc1cc(C)c(N(C)C(=O)CN(C)C)cc1Nc1nc(Nc2cccc(F)c2C(N)=O)c2cc[nH]c2n1 [GSK2219385],Percent Control,[1],100%
same,Percent Control,[2],95%
same,Percent Control,[3],67%
same,Percent Control,[4],47%
same,Percent Control,[5],23%
same,Percent Control,[6],23%
same,Percent Control,[7],54%
same,Percent Control,[8],11%
same,Percent Control,[9],28%
same,Percent Control,[10],78%
same,Percent Control,[11],81%
same,Percent Control,[12],100%
same,Percent Control,[13],85%
same,Percent Control,[14],73%
same,Percent Control,[15],71%
same,Percent Control,[16],78%
same,Percent Control,[17],100%
same,Percent Control,[18],100%
same,Percent Control,[19],78%
same,Percent Control,[20],100%
COc1cc(N2CCN(C(C)C)CC2)ccc1Nc1nc(Nc2ccc(F)cc2C(=O)NC[C@@H](O)CO)c2cc[nH]c2n1 [GSK1392956A],Percent Control,[1],100%
same,Percent Control,[2],86%
same,Percent Control,[3],68%
same,Percent Control,[4],35%
same,Percent Control,[5],31%
same,Percent Control,[6],46%
same,Percent Control,[7],52%
same,Percent Control,[8],32%
same,Percent Control,[9],29%
same,Percent Control,[10],51%
same,Percent Control,[11],88%
same,Percent Control,[12],95%
same,Percent Control,[13],13%
same,Percent Control,[14],6.8%
same,Percent Control,[15],4.3%
same,Percent Control,[16],78%
same,Percent Control,[17],100%
same,Percent Control,[18],100%
same,Percent Control,[19],98%
same,Percent Control,[20],100%
CN(C)c1cc2c(Nc3ccc4c(cnn4Cc4ccccc4)c3)ncnc2cn1 [GW282974X],Percent Control,[1],100%
same,Percent Control,[2],23%
same,Percent Control,[3],84%
same,Percent Control,[4],82%
same,Percent Control,[5],97%
same,Percent Control,[6],85%
same,Percent Control,[7],80%
same,Percent Control,[8],100%
same,Percent Control,[9],100%
same,Percent Control,[10],82%
same,Percent Control,[11],65%
same,Percent Control,[12],100%
same,Percent Control,[13],100%
same,Percent Control,[14],91%
same,Percent Control,[15],100%
same,Percent Control,[16],85%
same,Percent Control,[17],100%
same,Percent Control,[18],100%
same,Percent Control,[19],66%
same,Percent Control,[20],100%
Cl.c1ccc(Cc2nc3ccc(Nc4ncnc5ccccc45)cc3[nH]2)cc1 [GR269666A],Percent Control,[1],100%
same,Percent Control,[2],22%
same,Percent Control,[3],100%
same,Percent Control,[4],100%
same,Percent Control,[5],100%
same,Percent Control,[6],93%
same,Percent Control,[7],100%
same,Percent Control,[8],100%
same,Percent Control,[9],100%
same,Percent Control,[10],82%
same,Percent Control,[11],100%
same,Percent Control,[12],100%
same,Percent Control,[13],100%
same,Percent Control,[14],99%
same,Percent Control,[15],96%
same,Percent Control,[16],90%
same,Percent Control,[17],100%
same,Percent Control,[18],100%
same,Percent Control,[19],100%
same,Percent Control,[20],100%
CCc1ccc(Oc2nccc(-c3c(-c4ccc(F)cc4)ncn3C3CCNCC3)n2)cc1 [SB-242719],Percent Control,[1],100%
same,Percent Control,[2],80%
same,Percent Control,[3],66%
same,Percent Control,[4],5.1%
same,Percent Control,[5],1.7%
same,Percent Control,[6],0.4%
same,Percent Control,[7],83%
same,Percent Control,[8],40%
same,Percent Control,[9],53%
same,Percent Control,[10],77%
same,Percent Control,[11],69%
same,Percent Control,[12],89%
same,Percent Control,[13],92%
same,Percent Control,[14],74%
same,Percent Control,[15],69%
same,Percent Control,[16],77%
same,Percent Control,[17],81%
same,Percent Control,[18],100%
same,Percent Control,[19],73%
same,Percent Control,[20],94%
CC1=C(C(=O)Nc2ccc3[nH]ncc3c2)C(c2ccc(Cl)c(Cl)c2)CC(=O)N1 (centres unmarked) [GSK299115A],Percent Control,[1],97%
same,Percent Control,[2],91%
same,Percent Control,[3],66%
same,Percent Control,[4],84%
same,Percent Control,[5],100%
same,Percent Control,[6],100%
same,Percent Control,[7],100%
same,Percent Control,[8],88%
same,Percent Control,[9],96%
same,Percent Control,[10],91%
same,Percent Control,[11],79%
same,Percent Control,[12],62%
same,Percent Control,[13],81%
same,Percent Control,[14],83%
same,Percent Control,[15],81%
same,Percent Control,[16],83%
same,Percent Control,[17],55%
same,Percent Control,[18],45%
same,Percent Control,[19],88%
same,Percent Control,[20],81%
COc1ccc2cc(-c3c(-c4ccncc4)nc(-c4ccc(S(C)(=O)=O)cc4C)n3C)ccc2c1 [SB-633825],Percent Control,[1],93%
same,Percent Control,[2],98%
same,Percent Control,[3],55%
same,Percent Control,[4],85%
same,Percent Control,[5],86%
same,Percent Control,[6],69%
same,Percent Control,[7],90%
same,Percent Control,[8],81%
same,Percent Control,[9],100%
same,Percent Control,[10],82%
same,Percent Control,[11],79%
same,Percent Control,[12],62%
same,Percent Control,[13],96%
same,Percent Control,[14],88%
same,Percent Control,[15],82%
same,Percent Control,[16],71%
same,Percent Control,[17],85%
same,Percent Control,[18],89%
same,Percent Control,[19],2%
same,Percent Control,[20],58%
CCS(=O)(=O)c1ccc(OC)c(Nc2ncc(-c3cccc(F)c3)o2)c1 [GW621970X],Percent Control,[1],48%
same,Percent Control,[2],98%
same,Percent Control,[3],100%
same,Percent Control,[4],100%
same,Percent Control,[5],100%
same,Percent Control,[6],100%
same,Percent Control,[7],100%
same,Percent Control,[8],100%
same,Percent Control,[9],100%
same,Percent Control,[10],6.2%
same,Percent Control,[11],1.4%
same,Percent Control,[12],100%
same,Percent Control,[13],100%
same,Percent Control,[14],100%
same,Percent Control,[15],100%
same,Percent Control,[16],100%
same,Percent Control,[17],98%
same,Percent Control,[18],100%
same,Percent Control,[19],55%
same,Percent Control,[20],100%
COc1cc2ncnc(Nc3ccc4c(cnn4Cc4ccccc4)c3)c2cc1OC.Cl [GW282449A],Percent Control,[1],100%
same,Percent Control,[2],5.1%
same,Percent Control,[3],100%
same,Percent Control,[4],100%
same,Percent Control,[5],100%
same,Percent Control,[6],97%
same,Percent Control,[7],100%
same,Percent Control,[8],100%
same,Percent Control,[9],100%
same,Percent Control,[10],82%
same,Percent Control,[11],100%
same,Percent Control,[12],84%
same,Percent Control,[13],100%
same,Percent Control,[14],100%
same,Percent Control,[15],100%
same,Percent Control,[16],100%
same,Percent Control,[17],100%
same,Percent Control,[18],100%
same,Percent Control,[19],91%
same,Percent Control,[20],100%
CCS(=O)(=O)c1ccc(OC)c(Nc2ncc(-c3cccc(OC)c3)o2)c1 [GW580509X],Percent Control,[1],72%
same,Percent Control,[2],90%
same,Percent Control,[3],100%
same,Percent Control,[4],100%
same,Percent Control,[5],100%
same,Percent Control,[6],85%
same,Percent Control,[7],99%
same,Percent Control,[8],100%
same,Percent Control,[9],97%
same,Percent Control,[10],21%
same,Percent Control,[11],4.4%
same,Percent Control,[12],100%
same,Percent Control,[13],100%
same,Percent Control,[14],90%
same,Percent Control,[15],100%
same,Percent Control,[16],81%
same,Percent Control,[17],100%
same,Percent Control,[18],100%
same,Percent Control,[19],59%
same,Percent Control,[20],100%
